Records with an inconclusive call do not appear. Active and inactive are the calls of the source. Unless noted, calls come from the whole dose curve; as a rule, active = well fitted curve in the direction sought with a large enough effect in the repeat runs; inconclusive = weak or mixed curves; inactive = no such curve, though single readings can be large; an effect the other way counts as inactive or inconclusive.
Assays:
[1] = qHTS assay for small molecules that induce genotoxicity in human embryonic kidney cells expressing luciferase-tagged ATAD5 (AID 651632); note: nearly all actives have a fitted effect of over 15% in size
Summary of the method: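 Reporter cells (HEK293T) express luciferase-tagged ATAD5, a protein that accumulates after DNA damage. Treat 16 hr at 37C/5% CO2, add Amplite, wait 30 min at RT, and read luminescence.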

[2] = qHTS assay for small molecule agonists of the p53 signaling pathway - cell viability (AID 651633; calls by dose curve;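 note: p53RE-bla HCT reporter cells with a stable beta-lactamase p53 reporter; series mostly up to about 83 µM; nearly all actives have a fitted effect of over 30% in size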)
Summary of the method: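 p53RE-bla cells, seeded at 4,000 per well and rested 5 h at 37 C/5% CO2, received compounds in DMSO for 16 h at 37 C. CellTiter-Glo was then added, and luminescence was read after 30 min at room temperature to gauge cytotoxicity.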

[3] = qHTS assay for small molecule disruptors of the mitochondrial membrane potential - cell viability (AID 720634; calls by dose curve;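 note: human HepG2 liver cancer cells; series mostly up to about 83 µM; nearly all actives have a fitted effect of over 20% in size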)
Summary of the method: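 Measuring cytotoxicity alongside mitochondrial potential, the screen quantified ATP by luminescence in HepG2 cells after 1 hr compound incubation and a 30 min room-temperature CellTiter-Glo step.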

[4] = qHTS assay for small molecule disruptors of the mitochondrial membrane potential (AID 720635)
Summary of the method: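 HepG2 cells (2,000/well) attached overnight at 37C, then took compound for 1 hr at 37C, 5% CO2. Mito-MPS dye was added for 30 min; fluorescence was read at 490/535 nm (monomers) and 540/590 nm (aggregates).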

[5] = qHTS assay to test for compound auto fluorescence at 590 nm (red) in HepG2 cells (AID 720674)
Summary of the method: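 Compound auto-fluorescence is scored relative to Rose Bengal sodium, measured at 540/590 nm in live HepG2 cultures after 1 hr compound contact (37 C, 5% CO2).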

[6] = qHTS assay to test for compound auto fluorescence at 535 nm (green) in HepG2 cells (AID 720675)
[7] = qHTS assay to test for compound auto fluorescence at 590 nm (red) in HEK293 cells (AID 720679)
Summary of the method: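 HEK293 cells (2,000/well, medium with 10% dialyzed FBS) attached for 4-5 hr at 37C, received 23 nL compound and were incubated overnight at 37C, 5% CO2. Red fluorescence was then read at 540/590nm Ex/Em, referenced to Rose Bengal sodium.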

[8] = qHTS assay to test for compound auto fluorescence at 535 nm (green) in HEK293 cells (AID 720680)
[9] = qHTS assay to test for compound auto fluorescence at 460 nm (blue) in HEK293 cell free culture (AID 720681)
Summary of the method: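 Test compounds were pinned into cell-free culture medium (DMEM with 10% FBS) and fluorescence was read directly at Ex/Em 405/460 nm. Signals were expressed as fluorescence equivalents of triamterene, with DMSO vehicle as control.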

[10] = qHTS assay to test for compound auto fluorescence at 535 nm (green) in HEK293 cell free culture (AID 720682)
Summary of the method: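 Green-channel intensity (Ex/Em 485/535 nm) was recorded from compound-treated wells containing only DMEM with 10% FBS. Fluorescein provided the equivalency standard.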

[11] = qHTS assay to test for compound auto fluorescence at 590 nm (red) in HEK293 cell free culture (AID 720683)
Summary of the method: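 Tox21 10K library compounds were pinned into cell-free DMEM with 10% FBS and fluorescence was read at excitation 540 nm. Activity is expressed as Rose Bengal sodium equivalency.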

[12] = qHTS assay to test for compound auto fluorescence at 590 nm (red) in HepG2 cell free culture (AID 720684)
Summary of the method: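 Measured in medium alone (MEM containing 10% FBS) following pintool addition of compound; emission at 590 nm with 540 nm excitation, referenced to Rose Bengal sodium.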

[13] = qHTS assay to test for compound auto fluorescence at 460 nm (blue) in HepG2 cell free culture (AID 720685)
Summary of the method: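 Compound (23 nL) or DMSO pinned into cell-free MEM with 10% FBS; blue fluorescence read at 405/460 nm excitation/emission, expressed as auto-fluorescence equivalency to triamterene.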

[14] = qHTS assay to test for compound auto fluorescence at 460 nm (blue) in HepG2 cells (AID 720687)
Summary of the method: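 Cells (2,000/well in MEM with 10% FBS) attached overnight at 37 C, then were exposed to compound or DMSO for 1 hr at 37 C, 5% CO2. Fluorescence read at Ex/Em 405/460 nm, expressed as triamterene-equivalent signal.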

[15] = molecular target: Glucocorticoid receptor (Homo sapiens) (UniProt P04150); experiment: qHTS assay to identify small molecule agonists of the glucocorticoid receptor (GR) signaling pathway (AID 720691; active = well fitted activation curve with a large enough effect in the signal ratio in the repeat runs, not every such curve was filed as active; the % refers to the signal ratio)
Summary of the method: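 Reporter read-out: fluorescence intensity following 2 h room-temperature LiveBLAzer B/G FRET substrate loading. Prior step: GR-bla HeLa cells held 4 h, then treated 18 h at 37 C.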

[16] = molecular target: Glucocorticoid receptor (Homo sapiens) (UniProt P04150); experiment: qHTS assay to identify small molecule antagonists of the glucocorticoid receptor (GR) signaling pathway (AID 720692; active = well fitted inhibition curve with a large enough effect in the signal ratio in the repeat runs, not every such curve was filed as active; the % refers to the signal ratio)
Summary of the method: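 Dexamethasone (5 nM final) stimulated a stably integrated GRE-beta-lactamase reporter in HeLa cells during 18 h co-incubation with compounds; signal was quantified as fluorescence intensity of B/G FRET substrate after 2 h.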

[17] = qHTS assay for small molecules that induce genotoxicity in human embryonic kidney cells expressing luciferase-tagged ATAD5 - cell viability (AID 651634; calls by dose curve; note: nearly all actives have a fitted effect of over 25% in size)
Summary of the method: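 Seeding of 2,000 HEK293T ATAD5-luciferase cells per well preceded pin-tool compound transfer. Plates sat 15.5 hr at 37C under 5% CO2, then fluorescence was read after 30 min with CellTiter-Fluor.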

[18] = qHTS assay to test for compound auto fluorescence at 460 nm (blue) in HEK293 cells (AID 720678)
Summary of the method: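 HEK293 cells (2,000 per well, medium with 10% dialyzed FBS) attached for 4-5 hr at 37C, then received compound and stood overnight at 37C, 5% CO2. Blue fluorescence was read at Ex/Em 405/460 nm and expressed relative to triamterene.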

[19] = qHTS assay to test for compound auto fluorescence at 535 nm (green) in HepG2 cell free culture (AID 720686)
% is set by controls: 0 for no effect and ±100 for the full control effect.

Sequence of Glucocorticoid receptor (Homo sapiens) (P04150 whole entry, looked up): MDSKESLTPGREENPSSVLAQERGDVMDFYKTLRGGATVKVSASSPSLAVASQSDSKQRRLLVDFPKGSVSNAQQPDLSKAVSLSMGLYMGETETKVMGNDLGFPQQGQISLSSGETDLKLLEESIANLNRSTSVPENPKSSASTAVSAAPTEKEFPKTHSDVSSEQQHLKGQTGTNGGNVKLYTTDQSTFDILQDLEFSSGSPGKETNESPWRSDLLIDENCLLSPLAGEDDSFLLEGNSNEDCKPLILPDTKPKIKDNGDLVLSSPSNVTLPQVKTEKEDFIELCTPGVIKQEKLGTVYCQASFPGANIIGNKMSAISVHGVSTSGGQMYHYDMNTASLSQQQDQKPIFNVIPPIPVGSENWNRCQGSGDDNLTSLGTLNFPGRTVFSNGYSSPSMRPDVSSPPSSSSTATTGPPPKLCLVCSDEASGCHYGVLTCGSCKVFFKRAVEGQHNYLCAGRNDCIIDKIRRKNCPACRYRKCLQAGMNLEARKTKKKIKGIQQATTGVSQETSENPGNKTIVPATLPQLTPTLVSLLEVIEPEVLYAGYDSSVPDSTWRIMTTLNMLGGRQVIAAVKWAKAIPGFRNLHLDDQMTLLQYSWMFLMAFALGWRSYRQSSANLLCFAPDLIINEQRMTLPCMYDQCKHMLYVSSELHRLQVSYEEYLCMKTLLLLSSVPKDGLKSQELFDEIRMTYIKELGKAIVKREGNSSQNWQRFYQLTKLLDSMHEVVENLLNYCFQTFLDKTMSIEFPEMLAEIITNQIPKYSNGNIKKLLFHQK

CCC1(c2ccccc2)C(=O)N(COC)C(=O)N(COC)C1=O
inactive: outcome [1] | Potency [2] | Potency [3] | Potency [4] | outcome [5] | outcome [6] | outcome [7] | outcome [8] | outcome [9] | outcome [10] | outcome [11] | outcome [12] | outcome [13] | outcome [14] | Potency [15] | Potency [16]

C(COCC1CO1)OCC1CO1 (stereo unspecified)
inactive: outcome [1] | Potency [2] | Potency [17] | Potency [3] | outcome [5] | outcome [6] | outcome [18] | outcome [7] | outcome [8] | outcome [9] | outcome [10] | outcome [11] | outcome [12] | outcome [13] | outcome [14] | Potency [15] | Potency [16]

OP(O)c1ccccc1
inactive: outcome [1] | Potency [2] | Potency [17] | Potency [3] | Potency [4] | outcome [5] | outcome [6] | outcome [7] | outcome [8] | outcome [9] | outcome [10] | outcome [11] | outcome [12] | outcome [13] | outcome [19] | outcome [14] | Potency [15]

S=C=S
inactive: outcome [1] | Potency [2] | Potency [3] | Potency [4] | outcome [5] | outcome [6] | outcome [18] | outcome [7] | outcome [8] | outcome [9] | outcome [10] | outcome [11] | outcome [12] | outcome [13] | outcome [14] | Potency [15] | Potency [16]

CC(C)c1ccc(O)cc1
inactive: outcome [1] | Potency [2] | Potency [17] | Potency [3] | outcome [5] | outcome [6] | outcome [7] | outcome [8] | outcome [9] | outcome [10] | outcome [11] | outcome [12] | outcome [13] | outcome [19] | Potency [15]

COC(=O)c1ccccc1CS(=O)(=O)NC(=O)Nc1nc(OC)cc(OC)n1
inactive: outcome [1] | Potency [2] | Potency [17] | Potency [3] | outcome [5] | outcome [6] | outcome [18] | outcome [7] | outcome [8] | outcome [9] | outcome [10] | outcome [11] | outcome [12] | outcome [13] | outcome [19] | outcome [14] | Potency [15] | Potency [16]

O=P(O)(O)CN(CP(=O)(O)O)CP(=O)(O)O
inactive: outcome [1] | Potency [2] | Potency [17] | Potency [3] | fluorescence, relative to Rose Bengal [5] -0.158% [at 18.6 µM] | fluorescence, % of fluorescein control [6] -0.0161% [at 18.6 µM] | fluorescence, % of triamterene [18] 0.0178% [at 18.6 µM] | fluorescence, % of fluorescent control [7] 0.149% [at 18.6 µM] | fluorescence, % of fluorescein [8] -0.175% [at 18.6 µM] | fluorescence, % of fluorescent control [9] -0.0261% [at 18.6 µM] | activity change [10] -0.0587% [at 18.6 µM] | fluorescence, % of fluorescent control [11] 0.0352% [at 18.6 µM] | fluorescence, % of Rose Bengal [12] -0.0485% [at 18.6 µM] | fluorescence, % of fluorescent control [13] -0.13% [at 18.6 µM] | fluorescence, % of fluorescein control [19] 0.0644% [at 18.6 µM] | fluorescence, % of fluorescent control [14] -0.044% [at 18.6 µM] | Potency [15] | Potency [16]

O=C(NC(O)C(Cl)(Cl)Cl)NC(O)C(Cl)(Cl)Cl (stereo unspecified)
inactive: Potency [2] | Potency [17] | Potency [3] | outcome [5] | outcome [6] | outcome [7] | outcome [8] | outcome [9] | outcome [10] | outcome [11] | outcome [13] | outcome [14] | Potency [15]
